The values below come from PubChem BioAssay (NCI).

Common to all, as to experiment: NCI-60 one-dose screen, 48 h (100 = growth as untreated, 0 = no growth, -100 = all killed)
In one assay the test system is HT29 colon. As to conditions: 10 µM unless noted.
Another assay has as its system SNB-75 CNS. Particulars: 10 µM unless noted.
A further assay relates to SNB-19 CNS. Particulars: 10 µM unless noted.
In the next assay the test system is PC-3 prostate. Particulars: 10 µM unless noted.
In a further assay the test system is SK-MEL-5 melanoma. As to conditions: 10 µM unless noted.
The test system of another assay is UACC-62 melanoma. Particulars: 10 µM unless noted.
A further assay relates to LOX IMVI melanoma. As to conditions: 10 µM unless noted.
The next assay deals with SK-MEL-28 melanoma. As to conditions: 10 µM.
The subject of the next assay is SK-MEL-2 melanoma. Particulars: 10 µM unless noted.
A further assay concerns EKVX NSCLC. As to conditions: 10 µM unless noted.
In another assay the test system is SN12C renal. As to conditions: 10 µM unless noted.
For another assay, the system named is UO-31 renal. Particulars: 10 µM unless noted.
For the next assay, the system named is TK-10 renal. As to conditions: 10 µM unless noted.
In a further assay the test system is ACHN renal. As to conditions: 10 µM unless noted.
Another assay deals with CAKI-1 renal. Particulars: 10 µM unless noted.
Another assay relates to A498 renal. As to conditions: 10 µM unless noted.
Another assay concerns CCRF-CEM leukemia. Particulars: 10 µM unless noted.
Another assay has as its system MOLT-4 leukemia. As to conditions: 10 µM unless noted.
The subject of another assay is SR leukemia. As to conditions: 10 µM unless noted.

The panel holds about 83,000 compounds, 20% with a hit somewhere; the sample as a whole holds those more often.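 A percent growth of 40 corresponds to 60% growth inhibition; 0 means no net growth; -100 means all cells died. Active threshold: below 10.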 Unmarked numbers belong to inactive results. Active and inactive are the calls of the source.

Turning to `COc1cc(/C(C#N)=C/c2nc3c(N4CCOCC4)nc(Cl)nc3n2C)cc(OC)c1OC`, the growth is 9.95% (active) with HT29 colon; -9.92% (active) in the assay on SNB-75 CNS; 17.7% in the assay with SNB-19 CNS; 10.6% in the assay with PC-3 prostate; -38.3% (active) in the assay with SK-MEL-5 melanoma; 2.78% (active) in the assay with UACC-62 melanoma. Besides, the growth in the assay with LOX IMVI melanoma was 8.21% (active); in the assay on SK-MEL-28 melanoma, 46%; with SK-MEL-2 melanoma, 57.3%; in the assay on EKVX NSCLC, 35.2%; with SN12C renal, 14.9%; in the assay with UO-31 renal it was -1.84% (active). For the same compound, the growth in the assay on TK-10 renal was 50.5%; in the assay on ACHN renal, 13.7%; in the assay with CAKI-1 renal, 6.49% (active); with A498 renal it was -28.1% (active); in the assay with CCRF-CEM leukemia, 14.4%; with MOLT-4 leukemia, 9.93% (active). Moreover, in the assay with SR leukemia, the growth is 27.9%.

As to `Nc1no[n+]([O-])c1-c1nnc2c(n1)-c1ccccc1C2=O`, the growth is 57.1% in the assay with HT29 colon; 95% in the assay on SNB-75 CNS; 84.5% in the assay on SNB-19 CNS; 33.6% with PC-3 prostate; 19.7% with SK-MEL-5 melanoma; 64.3% in the assay with UACC-62 melanoma. For the same compound, the growth was 27.5% in the assay with LOX IMVI melanoma; 81.4% in the assay with SK-MEL-28 melanoma; 86.9% in the assay with SK-MEL-2 melanoma; 63.8% in the assay with EKVX NSCLC; 15.6% with SN12C renal; 37% with UO-31 renal. Also, the growth with TK-10 renal was 151%; in the assay on ACHN renal it was 16%; in the assay on CAKI-1 renal it was 72.4%; with A498 renal, 91%; in the assay on CCRF-CEM leukemia it was 35.5%; in the assay with MOLT-4 leukemia, 5.49% (active).

Regarding `COc1ccc2sc3c(NCCCN)nc4ccccc4c3c(=O)c2c1`, the growth with HT29 colon is -47.8% (active); in the assay on SNB-75 CNS, 48.3%; in the assay with SNB-19 CNS, 69.6%; in the assay on PC-3 prostate, 48.8%; in the assay on SK-MEL-5 melanoma, 84.3%; in the assay with UACC-62 melanoma, 61%. The growth in the assay with LOX IMVI melanoma is -87.2% (active); in the assay on SK-MEL-28 melanoma, 84.8%; with SK-MEL-2 melanoma, 96.2%; in the assay on EKVX NSCLC, 57.5%; in the assay with SN12C renal, 81.3%; in the assay with UO-31 renal, 67.1%. Further, the growth is 74.8% in the assay with TK-10 renal; 48.7% in the assay with ACHN renal; 73% in the assay on CAKI-1 renal; 49.8% in the assay with A498 renal; 0.782% (active) in the assay on CCRF-CEM leukemia; -17.3% (active) in the assay with MOLT-4 leukemia. Moreover, in the assay on SR leukemia, the growth is 2.94% (active).

`CN=c1ccc2nc3ccc(N)cc3sc-2c1`: the growth in the assay on HT29 colon was 84.6%; in the assay with SNB-75 CNS, 33.6%; in the assay with SNB-19 CNS, 30.9%; in the assay on PC-3 prostate it was 5.54% (active); in the assay with UACC-62 melanoma, 15.8%; in the assay on LOX IMVI melanoma, 2.59% (active). In addition, the growth was 51.7% in the assay with SK-MEL-28 melanoma; -0.853% (active) in the assay with SK-MEL-2 melanoma; 17% in the assay on SN12C renal; 60.7% in the assay on UO-31 renal; 49.4% in the assay with TK-10 renal; 42.2% with ACHN renal. For the same compound, the growth in the assay on CAKI-1 renal is 28.2%; in the assay with A498 renal it was 79.9%; with CCRF-CEM leukemia, 21.5%; with MOLT-4 leukemia it was 1.3% (active); in the assay with SR leukemia, 38%.

`COc1ccc(-c2cn[nH]c2-c2cc(OC)c(OC)c(OC)c2)cc1OCc1ccccc1`: the growth in the assay with HT29 colon was 84.9%; with SNB-75 CNS it was 5.94% (active); with SNB-19 CNS it was 41.1%; with PC-3 prostate, 22.4%; in the assay with UACC-62 melanoma, 21.8%; with LOX IMVI melanoma, 21.5%. For the same compound, the growth in the assay on SK-MEL-28 melanoma is 48.5%; in the assay on SK-MEL-2 melanoma, 2.98% (active); in the assay with EKVX NSCLC, 33.5%; with SN12C renal it was 62.3%; in the assay on UO-31 renal, 25.6%; in the assay on TK-10 renal, 50.9%. Besides, the growth in the assay with ACHN renal was 34.1%; in the assay on CAKI-1 renal, 28.9%; in the assay on A498 renal, -18.9% (active); with CCRF-CEM leukemia, 47%; with MOLT-4 leukemia it was 64.5%; with SR leukemia it was 27.5%.

Turning to `COC(=O)/C(=C\c1c(C)[nH]c2ccccc12)S(=O)(=O)c1ccccc1`, the growth in the assay on HT29 colon is 9.54% (active); with SNB-75 CNS, -8.87% (active); in the assay with SNB-19 CNS, 19.1%; with PC-3 prostate, -1.81% (active); in the assay with SK-MEL-5 melanoma it was 34.1%; in the assay with UACC-62 melanoma it was 53.8%. In addition, the growth with LOX IMVI melanoma was 15.6%; in the assay on SK-MEL-28 melanoma, 16.6%; in the assay on SK-MEL-2 melanoma, 23.9%; in the assay on EKVX NSCLC it was 61.3%; in the assay with SN12C renal it was 39.7%; with TK-10 renal it was 46.8%. The growth was 49.1% with ACHN renal; 27% in the assay on CAKI-1 renal; -3.18% (active) in the assay with A498 renal; 15.5% with MOLT-4 leukemia; 27.2% in the assay on SR leukemia.

As to `COC(=O)C1=C(C)NC(C)=C(C(=O)OC)C(N2C(=O)CCC2=O)C1` (centres undefined), the growth in the assay on HT29 colon is 98.5%; in the assay on SNB-75 CNS, 77.3%; in the assay on SNB-19 CNS, 99.9%; with PC-3 prostate it was 84.6%; in the assay on SK-MEL-5 melanoma, 102%; in the assay with UACC-62 melanoma, 83.8%. For the same compound, the growth was 82.4% with LOX IMVI melanoma; 95.5% in the assay with SK-MEL-28 melanoma; 99.1% with SK-MEL-2 melanoma; 88.7% in the assay on SN12C renal; 81.9% in the assay with UO-31 renal; 123% in the assay on TK-10 renal. Further, the growth in the assay on ACHN renal is 99%; in the assay with CAKI-1 renal it was 92.6%; with A498 renal, 109%; with CCRF-CEM leukemia, 35.3%; in the assay on MOLT-4 leukemia it was 78.1%; in the assay on SR leukemia, 37.3%.

`Cc1nc2ccccc2c(/C=C/c2ccc(F)cc2)c1C(N)=O`: the growth is 115% in the assay with HT29 colon; 85.4% with SNB-75 CNS; 99.2% in the assay on SNB-19 CNS; 89.1% in the assay with PC-3 prostate; 95.9% with SK-MEL-5 melanoma; 96.1% with UACC-62 melanoma. The growth is 96.4% in the assay with LOX IMVI melanoma; 117% in the assay on SK-MEL-28 melanoma; 105% in the assay on SK-MEL-2 melanoma; 94.8% in the assay with EKVX NSCLC; 102% in the assay on SN12C renal; 80.9% with UO-31 renal. In addition, the growth in the assay with TK-10 renal was 134%; with ACHN renal, 100%; in the assay on CAKI-1 renal, 87.2%; with A498 renal, 89.2%; with CCRF-CEM leukemia it was 93.6%; with MOLT-4 leukemia it was 111%.
